This note sets out measurements from PubChem BioAssay (EPA / NIEHS).

Records with an inconclusive call do not appear. Active and inactive are the calls of the source. How the source made its calls: active means hit-call score of the fitted dose curve at least 0.9, where 1 is the maximum; inconclusive means response in the unintended direction; inactive means score below 0.9.

Retinoic acid receptor RXR-alpha (Homo sapiens), sequence (P19793 whole entry, looked up, the tested form may be a part): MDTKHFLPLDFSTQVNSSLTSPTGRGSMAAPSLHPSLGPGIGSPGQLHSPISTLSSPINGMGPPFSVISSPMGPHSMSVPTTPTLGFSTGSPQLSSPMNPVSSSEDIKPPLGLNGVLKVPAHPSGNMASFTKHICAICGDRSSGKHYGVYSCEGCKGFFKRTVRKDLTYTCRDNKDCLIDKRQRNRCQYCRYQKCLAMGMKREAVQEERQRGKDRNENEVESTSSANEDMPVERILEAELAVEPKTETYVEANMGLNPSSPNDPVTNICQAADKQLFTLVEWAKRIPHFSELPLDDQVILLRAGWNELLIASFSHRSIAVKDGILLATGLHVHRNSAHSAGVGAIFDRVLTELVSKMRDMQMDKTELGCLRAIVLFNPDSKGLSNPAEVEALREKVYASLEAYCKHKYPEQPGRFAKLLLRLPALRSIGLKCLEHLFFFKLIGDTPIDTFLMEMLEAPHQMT

The test has as its target Retinoic acid receptor RXR-alpha (Homo sapiens) (UniProt P19793). Kind of test: OT_NURR1_NURR1RXRa_0480: Odyssey Thera (OT) 8-hour HEK293T Protein Complementation Assay for Nurr1/retinoid X receptor (RXR) (AID 2283385). As to the method: OT_NURR1_NURR1RXRa_0480 is a cell-based assay that uses HEK293T, a human kidney cell line, with measurements taken at 8 hours after chemical dosing in a 384-well plate.OT_NURR1_NURR1RXRa_0480 is one of one assay component(s) measured or calculated from the OT_NURR1_NURR1RXRa_0480 assay. It is designed to make measurements of protein fragment complementation, a form of binding reporter, as detected with fluorescence intensity signals by Protein-fragment Complementation technology.Data from the assay component OT_NURR1_NURR1RXRa_0480 was analyzed into 1 assay endpoint. This assay endpoint, OT_NURR1_NURR1RXRa_0480, was analyzed in the positive analysis fitting direction relative to DMSO as the negative control and baseline of activity. Using a type of binding reporter, measures of receptor for gain-of-signal activity can be used to understand the binding at the pathway-level as they relate to the gene RXRA. Furthermore, this assay endpoint can be referred to as a primary readout, because the performed assay has only produced 1 assay endpoint. To generalize the intended target to other relatable targets, this assay endpoint is annotated to the nuclear receptor intended target family, where the subfamily is non-steroidal.
Protein-fragment complementation assay, or PCA, is a method for the identification and quantification of protein-protein interactions. In the PCA, the proteins of interest ("bait" and "prey") are each covalently linked to fragments of a third protein (e.g. DHFR, which acts as a "reporter"). Interaction between the bait and the prey proteins brings the fragments of the reporter protein in close proximity to allow them to form a functional reporter protein whose activity can be measured.
In the case of `COCCOCCC[Si](C)(O[Si](C)(C)C)O[Si](C)(C)C`, the AC50 was 33.2 µM (active). As to `CCCCOC(=O)[C@H](C)O`, the compound was called inactive.

With `CC(=O)CCC(C)C`, the outcome was inactive. On to `Cc1ccc([N+](=O)[O-])c(C)c1`, for which the compound was classed as inactive.

In the case of `CCN=c1cc2oc3cc(NCC)c(C)cc3c(-c3ccccc3C(=O)OCC)c-2cc1C`, the AC50 is 0.603 µM (active).

With `CCC(Cc1c(I)cc(I)c(N)c1I)C(=O)O` (stereo not given), the outcome was inactive. Still for that read-out and setting: the result for `CC(C)Nc1ccc(NC(C)C)c2c1C(=O)c1ccccc1C2=O` reads “inactive”; that for `C[C@]12CC[C@H]3C(=CCc4cc(O)ccc43)[C@@H]1CCC2=O`, “inactive”. In the case of `CCc1cc(Cc2cc(CC)c(N)c(CC)c2)cc(CC)c1N`, the AC50 is 11.5 µM (active). On to `Cc1ccc(O)c(-n2nc3ccccc3n2)c1`, for which the outcome was inactive. In the case of `CC(C)OC=O`, the outcome was inactive. On the same count and under the same terms, the result for `CCCCOC(=O)C(C)O` (stereo not given) reads “inactive”. With `CCCCC(CC)COC(=O)c1ccc(N(C)C)cc1` (stereo not given), the AC50 was 77.7 µM (active). For `CCCCCCCC/C=C\CCCCCCCC(=O)N(C)CC(=O)O`, the outcome was inactive. Consider `CCCCCCCC/C=C\CCCCCCCC(=O)OCC(O)CO` (stereo not given), for which the AC50 was 71.1 µM (active). Turning to `CC(C)(C)c1cc(CCC(=O)OCC(COC(=O)CCc2cc(C(C)(C)C)c(O)c(C(C)(C)C)c2)(COC(=O)CCc2cc(C(C)(C)C)c(O)c(C(C)(C)C)c2)COC(=O)CCc2cc(C(C)(C)C)c(O)c(C(C)(C)C)c2)cc(C(C)(C)C)c1O`, the result was inactive.

On to `CCCCCCCCn1sc(Cl)c(Cl)c1=O`, for which the outcome was inactive. On the same count and under the same terms, the result for `O=C(c1ccccc1)c1ccc(O)cc1O` reads “inactive”; that for `CCOC(=O)C1CC(=O)C(=C(O)C2CC2)C(=O)C1` (stereo not given), “inactive”; that for `CCCCCCCCCc1ccc(OCCO)cc1`, “inactive”.
